TrxR1 inh: rat TrxR1 inhibition | recombinant rTrxR1, NADPH fluorescence consumption, selenite substrate | Potency, µM (series often up to 114 µM), usual class: inhibitors | actives 1% (n = 390,000); note: nearly all actives have a fitted effect of over 65% in size
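Rat TrxR1 (90 nM in the dispensed reagent) was pre-reduced with 400 uM NADPH for 5 min at room temperature, then incubated with compound for 15 min. After 400 uM selenite was added, NADPH fluorescence (Ex 340/Em 450 nm) was followed for 8 min.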
TrxR1 substrate: is turned over as a substrate by rat TrxR1; O89049; purified TrxR1 substrate turnover, NADPH consumption readout; Potency, µM (series often up to 114 µM); actives 0.01% (n = 390,000); note: nearly all actives have a fitted effect of over 50% in size
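Rat TrxR1, dispensed at 90 nM, was prereduced with 400 uM NADPH (final) for 5 min at ~22 deg C, then incubated with compound 15 min before 400 uM selenite. A first-read NADPH fluorescence drop versus no-compound background flagged substrates.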
GALK inh: blocks human galactokinase activity; P51570; Potency, µM (doses to about 57.5 µM), actives largely listed as inhibitors; actives 0.007% (n = 270,000); Purified GALK, Kinase-Glo residual ATP luminescence
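Quantitative HTS: GALK 5 nM, ATP 35 uM, galactose 100 uM, 1 h room temperature, then luciferase-based ATP detection.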
LDHA block: LDHA (human) enzyme inhibition; purified LDHA, NADH/diaphorase-resazurin fluorescence; hits give low values; actives 0.15% (n = 480,000); activity change, % (values are at about 110 or 230 µM); AID 1347041; P00338; in the data active = activity change below about -30%; inconclusive = mostly about -25% to -30%
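Remaining NADH was detected by diaphorase (0.133 mg/mL) converting 37 µM resazurin to fluorescent resorufin, read at 0 and 20 minutes. The preceding 5-minute room-temperature reaction used 2 nM LDHA, 0.2 mM sodium pyruvate and 0.06 mM NADH at pH 7.4.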
a7 integrin act: integrin-mediated muscular dystrophy alleviation activation | alpha7betagal myoblasts, beta-gal FDG fluorescence, 48 h | Potency, µM (series often up to 38.3 µM), usual class: activators | actives 0.064% (n = 350,000) | AID 624291; note: nearly all actives have a fitted effect of over 60% in size
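alpha7betagal+/- myoblasts (passage 13, 250/well) treated 48 h at 37C with compounds at 1:260 dilution of DMSO stock. Lysed, then beta-galactosidase activity read as FDG fluorescence (ex 480/em 540) after 30 min, with pre-read for autofluorescence.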
PI4K2A inh: inhibitors of human PI4K2A; Q9BTU6; purified PI4K2A, ADP-Glo luminescence, 1 h; hits give low values; activity change, negative = inhibition, % at 76.9 µM; actives 0.13% (n = 420,000); AID 1346378; in the data active = activity change below about -50%; inconclusive = mostly about -30% to -49%
Target sequence (Q9BTU6 whole entry, looked up): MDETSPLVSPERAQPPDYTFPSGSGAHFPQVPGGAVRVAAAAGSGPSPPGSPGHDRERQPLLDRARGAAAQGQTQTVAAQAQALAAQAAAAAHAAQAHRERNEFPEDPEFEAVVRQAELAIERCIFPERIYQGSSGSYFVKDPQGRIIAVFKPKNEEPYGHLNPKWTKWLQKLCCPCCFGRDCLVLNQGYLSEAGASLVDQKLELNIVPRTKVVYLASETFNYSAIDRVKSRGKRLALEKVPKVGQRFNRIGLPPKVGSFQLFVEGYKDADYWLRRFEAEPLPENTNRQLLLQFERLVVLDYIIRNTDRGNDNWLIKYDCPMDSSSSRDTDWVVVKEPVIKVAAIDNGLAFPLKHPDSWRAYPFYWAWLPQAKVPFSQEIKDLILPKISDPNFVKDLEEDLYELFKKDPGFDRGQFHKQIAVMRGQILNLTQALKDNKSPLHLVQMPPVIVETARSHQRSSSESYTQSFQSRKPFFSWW
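Compounds are screened against recombinant PI4K2A using PI as substrate and ATP, the latter dispensed at 300 microM. Reactions run one hour at ambient temperature before ADP-Glo detection; full inhibition defined by wells lacking enzyme.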
A number is an active result; - = inactive; ? = inconclusive; . = no result given; [ ] = another dose, or the depositor's remark. A selection: hits, their analogues and other compounds. The true share with any hit is near 1.1%. Unless noted, calls come from the whole dose curve; as a rule, active = well fitted curve in the direction sought with a large enough effect; inconclusive = small, poorly fitted or top-dose-only effect, or another doubt; inactive = no such curve, though single readings can be large; an effect the other way counts as inactive or inconclusive.

SMILES | TrxR1 inh | TrxR1 substrate | GALK inh | LDHA block | a7 integrin act | PI4K2A inh
CC(C(=O)NC(=O)NC12CC3CC(CC(C3)C1)C2)N1CCN(c2oc(-c3ccco3)nc2C#N)CC1 (stereo unspecified) | . | . | . | - | . | .
CCNC(=O)Cn1nc(C)c2c(C(=O)OC)cc(C3CC3)nc21 | . | . | . | - | . | .
C=CCOc1ccc(C(=O)Nc2ccc(C)c(C)c2)cc1 | . | . | . | - | . | .
CC(=O)Nc1cc(O)c2nonc2c1O | 5.6µM | 3.2µM | . | - | . | .
N/C(=N\OC(=O)c1ccccc1Cl)c1ccccn1 | - | - | - | - | - | -51.1
Cc1nn(C)c(C)c1CCC(=O)Nc1nccs1 | . | . | . | - | . | .
Cc1ccc(SC2=C(N(C)C)C(=O)c3ccccc3C2=O)cc1 | 7.9µM | - | . | - | - | -
COc1ccc(S(=O)(=O)Cc2ccc(C(=O)N3CCOCC3)o2)cc1 | 35.5µM | - | - | - | - | -
N#Cc1nc(-c2ccc(F)cc2)oc1N1CCN(Cc2ccccc2)CC1 | . | . | . | -34.4 | . | .
COc1cc(CNC(=O)N2CCN(Cc3ccc(Br)s3)CC2)cc(OC)c1OC | . | . | . | - | . | .
N#CC1=C(N)N(c2ccc(F)cc2)C2=C(C1c1ccc(O)cc1)S(=O)(=O)CC2 (stereo unspecified) | 7.94µM | - | - | - | - | -
O=C(Sc1ccc(Cl)cc1)c1ccccn1 | 1.12µM | - | . | - | - | -
O=C(O)c1ccc(N/N=C/C(Br)=C/c2ccccc2)cc1 | 32µM | - | - | - | - | -
O=c1nc2n(-c3ccc(Cl)c(Cl)c3)c3cc(Cl)ccc3cc-2c(=O)[nH]1 | . | . | . | - | . | .
O=C(O)CCC(=O)c1ccc(Cl)s1 | . | . | . | - | . | .
O=C(c1ccc([N+](=O)[O-])cc1)N1CCN(C(=O)c2ccco2)CC1 | - | - | - | - | - | -
Cc1cc2oc(C(=O)Nc3cccc(Cl)c3)cc(=O)c2cc1C | . | . | . | - | . | .
Oc1ccc(/C=C/c2ccc3ccccc3n2)cc1 | - | - | - | - | - | -74.8
O=C(c1ccccc1)c1ccc(OCC(=O)c2c[nH]c3ccccc23)cc1 | . | . | . | - | . | .
C[C@@H]1CN([C@H](C)CO)C(=O)c2cc(NC(=O)c3ccncc3)ccc2O[C@@H]1CN(C)C(=O)Nc1ccccc1 | 71µM | - | . | - | - | -
COc1ccc(N2C(=O)CC(Sc3nnc(-c4ccccc4F)n3C)C2=O)cc1 (stereo unspecified) | 32µM | - | - | - | - | -
O=C(CSc1nnc(C2CCCCC2)n1-c1ccccc1)NCc1ccco1 | 13µM | - | - | - | - | -
COC(=O)c1ccc(C(=O)NCC2(c3ccccc3)CC2)cc1 | . | . | . | - | . | .
CCOc1cc(C)c(Cl)cc1S(=O)(=O)NCCO | . | . | . | - | . | .
Cc1nc2sc3c(c2c2nc(C(=O)NCC(C)C)nn12)CC(C)(C)OC3 | . | . | . | - | . | .
SMILES | TrxR1 inh | TrxR1 substrate | GALK inh | LDHA block | a7 integrin act | PI4K2A inh
CC(C)Cn1c(-c2ccccc2)cnc1SC(C)C(=O)NC(N)=O (stereo unspecified) | . | . | . | - | . | .
CCN1CCN(c2oc(-c3ccccc3F)nc2C#N)CC1 | . | . | . | -30.8 | . | .
c1ccc(-c2cc(NC3CCCC3)nc3ccccc23)cc1 | . | . | . | - | . | .
O=c1c(C(c2ccccc2)c2c(O)nc3n(c2=O)CCS3)c(O)nc2n1CCS2 | 7.1µM | - | . | - | ? | -
N/C(=N\OC(=O)c1ccc(Cl)cc1)c1ccccn1 | - | - | - | - | - | -69.5
O=C(CSc1nnc(COc2ccccc2)n1Cc1ccco1)NCc1ccco1 | 11µM | - | - | - | - | -
COc1ccccc1CNC(=O)COC(=O)c1cc(-c2ccco2)nc2ccccc12 | ? | - | - | - | - | -53
O=C(O)COc1ccc(/C=C/c2nc3ccccc3c(=O)n2-c2ccc(C(=O)O)cc2)cc1 | . | . | . | - | . | .
CC1CCC(N2CCN(S(C)(=O)=O)CC2)CC1 (stereo unspecified) | - | - | - | -33.7 | - | -
Cc1cc(Cl)ccc1NC(=S)Nc1cccnc1 | 28µM | - | - | - | - | -
CC(C)(C(=O)N1CCN(C(=O)c2cc(=O)[nH]c3ccccc23)CC1)c1ccccc1 | . | . | . | - | . | .
COc1ccccc1N1C(=O)C2C(c3ccccc3F)NN(C(=O)c3ccc(C)cc3)C2C1=O (stereo unspecified) | 50µM | - | . | - | - | -
O=C(NCc1ccco1)c1cccc(NC(=O)c2ccco2)c1 | 50µM | - | - | - | - | -
CCc1c(C)c2cc3c(c(C)c2oc1=O)OCN(CCc1ccc(OC)c(OC)c1)C3 | ? | - | . | - | . | -
CCOc1cccc(OCCOCCNC(C)(C)C)c1 | - | - | - | -32 | - | -
CCCOc1ccc(C[N+](C)(C)C)cc1C[N+](C)(C)C | . | . | . | - | . | .
COc1ccc(N2C(=O)CC(Sc3nc4ccccc4s3)C2=O)cc1 (stereo unspecified) | - | - | - | - | - | -
CCN(CC)S(=O)(=O)c1ccc(C)c(NC(=S)Nc2ccc(F)c(F)c2F)c1 | . | . | . | - | . | .
O=C(c1ccc(-c2ccc([N+](=O)[O-])cc2)o1)N1CCN(S(=O)(=O)c2cccs2)CC1 | 44.7µM | - | . | - | - | -
CN(Cc1ccncc1)C(=O)CCCNC(=O)C1CC1 | . | . | . | - | . | .
C1=C(c2ccccc2)Nc2nnnn2C1 | 79µM | - | - | - | - | -
COc1ccc(Nc2cnn(-c3nc4ccccc4s3)c(=O)c2Cl)cc1 | 3.2µM | - | - | - | - | -
CC1Cc2c(nc(Cl)c(C#N)c2C#N)C([N+](=O)[O-])([N+](=O)[O-])C1 (stereo unspecified) | . | . | . | - | . | .
NC(=O)COc1ccc(/C=C2\C(=O)ON=C2c2ccccc2)cc1 | 28µM | - | . | -57 | - | -
CCc1nnc(NC(=O)c2ccc(-c3ccc(C(C)=O)cc3)o2)s1 | 14.1µM | - | . | - | ? | -
SMILES | TrxR1 inh | TrxR1 substrate | GALK inh | LDHA block | a7 integrin act | PI4K2A inh
Cc1ccc(Nc2ccc3nonc3c2[N+](=O)[O-])cc1Cl | . | . | . | - | . | .
CCOC(=O)c1ccc(-n2c(CN3CCC(C(N)=O)CC3)nc3ccc([N+](=O)[O-])cc3c2=O)cc1 | ? | - | - | - | - | -
CCCC(O)(CCC)C(=O)NN(C(=O)CCl)c1ccccc1 | 11.2µM | - | - | - | - | -
Cc1ccsc1/C=N/Nc1nc(=O)[nH]nc1C | - | - | - | - | - | -71
NS(=O)(=O)c1cc(C(=O)NC2CCSc3ccccc32)ccc1Cl (stereo unspecified) | - | - | - | -66 | - | -
CC(C)CNC(=O)CCc1ccc(C#N)cc1 | . | . | . | - | . | .
CCOC(=O)/C(C)=C1\NC(C)(C)Cc2ccccc21 | - | - | . | -105 | - | -
N#Cc1nc(/C=C/c2ccccc2Cl)oc1N1CCN(C(=O)c2ccco2)CC1 | . | . | . | - | . | .
CCOC(=O)c1c(C)[nH]c(C(=O)CSc2nncn2C)c1C | . | . | . | - | . | .
COc1c2occc2c(OC)c2c(=O)cc(C)oc12 | - | - | - | - | . | -
O=C(CCCN1C(=O)/C(=C\c2cccs2)SC1=S)Nc1ccc(O)cc1C(=O)O | - | - | - | - | - | -
N#Cc1cc2c(nc1N1CCN(C(C(=O)O)c3c[nH]c4ccc(Cl)cc34)CC1)CCCC2 (stereo unspecified) | . | . | . | - | . | .
Cc1ccc(C(=O)N2NC(c3ccccc3F)C3C(=O)N(c4cccc(C)c4)C(=O)C32)cc1 (stereo unspecified) | - | - | . | - | - | -
CNc1nc(-c2sc3ccccc3c2C)cs1 | . | . | . | - | . | .

Screening results deposited in PubChem BioAssay by National Center for Advancing Translational Sciences (NCATS).
